Measured values from the supplement of paper PMC10338343.
± gives the standard deviation.

Key:
[1] = system: MILI (PIWIL2) piRISC loaded with piRNA #1 (26 nt); test: pre-steady-state target cleavage rate (min^-1); guide: piRNA #1 5'p-UGAGGUAGUAGGUUGUAUAGUAUCCA; higher = faster piRNA-guided slicing of the target; conditions: auxiliary factor: 500 nM mouse GTSF1;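 further: 1 nM active piRISC with 0.1 nM target library at 33 °C single turnover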
How it was run: (§1)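 Active affinity-purified piRISC carrying one synthetic guide (1 nM) was mixed with a transcribed, DNA-blocked target RNA library […] in HEPES–potassium acetate buffer at 33 °C for 0–8 or 0–960 min, with or without 500 nM GTSF1 partner protein. Uncleaved targets were then sequenced and normalised to depth and to weakly complementary targets. Three trials were pooled, and k3 was capped at 0.0001 min^-1. A burst-and-steady-state fit was applied to obtain the pre-steady-state cleavage rate.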

[2] = system: EfPiwi piRISC loaded with piRNA #1 (26 nt); test: pre-steady-state target cleavage rate (min^-1); auxiliary factor: 500 nM Ephydatia muelleri Gtsf1; guide: piRNA #1 5'p-UGAGGUAGUAGGUUGUAUAGUAUCCA; MIWI and MILI are mouse PIWI proteins and EfPiwi is from a freshwater sponge; tags in brackets are library labels; higher = faster piRNA-guided slicing of the target
How it was run: as §1

Sequence: GGAGACCAUACUAUACAACCUUCUACGUCA
- pre-steady-state target cleavage rate [1]: 0.00397 ± 0.0034
- pre-steady-state target cleavage rate [2]: 0.00387 ± 0.0029

Sequence: GGAGACCAUACGAUACAACCUACUACCUCA
- pre-steady-state target cleavage rate [1]: 0.255 ± 0.028
- pre-steady-state target cleavage rate [2]: 0.00769 ± 0.0035

Sequence: GGAGAGGAUACUAUUCAUCCUACUACCUCA
- pre-steady-state target cleavage rate [1]: 0.273 ± 0.02
- pre-steady-state target cleavage rate [2]: 0.00619 ± 0.0034

Sequence: GGAGACCUUACUAUACAACCUACUUCCUCA
- pre-steady-state target cleavage rate [1]: 0.0805 ± 0.016
- pre-steady-state target cleavage rate [2]: 0.0038 ± 0.0028

Sequence: GGAGAGGAAACUAUACAACCUACUACCUCA
- pre-steady-state target cleavage rate [1]: 0.222 ± 0.026
- pre-steady-state target cleavage rate [2]: 0.00596 ± 0.0036

Sequence: GGAGUGGAUACUAUACAUCGUACUACCUCA
- pre-steady-state target cleavage rate [1]: 0.0624 ± 0.0061
- pre-steady-state target cleavage rate [2]: 0.0051 ± 0.0023

Sequence: GGAGACCUAAGCUAUACAACCUACUACCUCA
- pre-steady-state target cleavage rate [1]: 0.141 ± 0.028
- pre-steady-state target cleavage rate [2]: 0.184 ± 0.066

Sequence: GGAGAGGAUACUAUACUACCAACUACCUCA
- pre-steady-state target cleavage rate [1]: 0.00796 ± 0.0017
- pre-steady-state target cleavage rate [2]: 0.00357 ± 0.0021

Sequence: GGAGAGGAUACUAUACAACAUACUACCUCA
- pre-steady-state target cleavage rate [1]: 0.0488 ± 0.0058
- pre-steady-state target cleavage rate [2]: 0.0063 ± 0.0023

Sequence: GGAGACCAUACUAUUCAACCUACUUCCUCA
- pre-steady-state target cleavage rate [1]: 0.1 ± 0.022
- pre-steady-state target cleavage rate [2]: 0.00483 ± 0.0048

Sequence: GGAGUGGAUACUAUAGAACCUACUACCACA
- pre-steady-state target cleavage rate [1]: 0.0519 ± 0.0082
- pre-steady-state target cleavage rate [2]: 0.0024 ± 0.001

Sequence: GGAGACCUAACUAUACAACCUACUACGACA
- pre-steady-state target cleavage rate [1]: 0.118 ± 0.037
- pre-steady-state target cleavage rate [2]: 0.00325 ± 0.0029

Sequence: GGAGACCUUACUAUUACAACCUACUACCUCA
- pre-steady-state target cleavage rate [1]: 0.117 ± 0.01
- pre-steady-state target cleavage rate [2]: 0.00484 ± 0.0035

Sequence: GGAGACCAUACUAUACAACCUACUACCUUA
- pre-steady-state target cleavage rate [1]: 0.22 ± 0.024
- pre-steady-state target cleavage rate [2]: 0.0127 ± 0.0048

Sequence: GGAGUGGAAACAAUACAACCUACUACCUCA
- pre-steady-state target cleavage rate [1]: 0.184 ± 0.018
- pre-steady-state target cleavage rate [2]: 0.00713 ± 0.0044

Sequence: GGAGACCUUACUAUACAACCUACUACCUCC [g2:g22:cont:t1C]
- pre-steady-state target cleavage rate [1]: 0.172 ± 0.017
- pre-steady-state target cleavage rate [2]: 0.0065 ± 0.0027

Sequence: GGAGACCAUACUAUACAUCCUACUAGCUCA
- pre-steady-state target cleavage rate [1]: 0.152 ± 0.024
- pre-steady-state target cleavage rate [2]: 0.00265 ± 0.0024

Sequence: GGAGUGGAUACUAUACUACCUACAACCUCA
- pre-steady-state target cleavage rate [1]: 0.117 ± 0.0096
- pre-steady-state target cleavage rate [2]: 0.00209 ± 0.0019

Sequence: GGAGACCAUACUUAUACAACCUACUACCUCA
- pre-steady-state target cleavage rate [1]: 0.132 ± 0.016
- pre-steady-state target cleavage rate [2]: 0.0757 ± 0.028

Sequence: GGAGACCUAACUAUACCACCUACUACCUCA
- pre-steady-state target cleavage rate [1]: 0.0944 ± 0.018
- pre-steady-state target cleavage rate [2]: 0.0066 ± 0.0031
